Test results taken from PubChem BioAssay AID1159580 (chemical genetic matrix, 2015).
Hit rate of the full screen: of about 5,500 compounds, about 2,000 (36%) were called active. Another 18% or so got no clear call; they are omitted. No stated cut-off is given here; in the data, active means normalized growth mostly below about 0.91 (no sharp cut-off); inconclusive means no clear call, values can overlap the other calls; inactive means mostly above about 0.92. The list shows a part of the results.

Assay: chemical genetic growth profiling, strain panel (AID 1159580);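 further: tested at 20 µM; growth read once vehicle control cultures reached saturation at 30 °C; 1 = growth at the plate median or of vehicle wells; lower values mean less growth of the strain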
Settings: growth OD

Measured: normalized growth

C[C@@H]1CC(Cl)CC[C@H]1C(=O)OC(C)(C)C (some centres not stated)
inactive: S. cerevisiae deletion strains, locus YJR075W, strain HOC1, active compounds read low 0.964 | S. cerevisiae deletion strains, locus YKL009W, strain mrt4, active compounds read low 1 | S. cerevisiae deletion strains, locus YKL068W, active compounds read low 0.98 | S. cerevisiae deletion strains, locus YKL085W, strain MDH1 (second series), active compounds read low 0.977 | S. cerevisiae deletion strains, locus YKL085W, strain MDH1, active compounds read low 0.977 | S. cerevisiae deletion strains, locus YKL160W, strain elf1, active compounds read low 1.02 | S. cerevisiae deletion strains, locus YKL190W, strain CNB1, active compounds read low 0.981 | S. cerevisiae deletion strains, locus YKR001C, strain vps1, active compounds read low 1.01 | S. cerevisiae deletion strains, locus YKR026C, strain gcn3, active compounds read low 0.985 | S. cerevisiae deletion strains, locus YKR091W, strain srl3, active compounds read low 0.982 | S. cerevisiae deletion strains, locus YLL001W, strain dnm1, active compounds read low 0.979 | S. cerevisiae deletion strains, locus YLL026W, active compounds read low 0.983 | S. cerevisiae deletion strains, locus YLL041C, strain sdh2, active compounds read low 0.982 | S. cerevisiae deletion strains, locus YLR027C, strain aat2, active compounds read low 0.982 | S. cerevisiae deletion strains, locus YLR039C, strain RIC1, active compounds read low 1 | S. cerevisiae deletion strains, locus YLR058C, strain SHM2, active compounds read low 0.991 | S. cerevisiae deletion strains, locus YLR102C, strain apc9, active compounds read low 0.991 | S. cerevisiae deletion strains, locus YLR113W, strain HOG1, active compounds read low 0.999 | S. cerevisiae deletion strains, locus YLR221C, strain rsa3, active compounds read low 1.01 | S. cerevisiae deletion strains, locus YLR258W, strain gsy2, active compounds read low 0.97 | S. cerevisiae deletion strains, locus YLR262C, strain YPT6 (second series), active compounds read low 0.965 | S. cerevisiae deletion strains, locus YLR262C, strain YPT6, active compounds read low 0.957 | S. cerevisiae deletion strains, locus YLR268W, strain sec22, active compounds read low 0.976 | S. cerevisiae deletion strains, locus YLR320W, strain mms22, active compounds read low 0.954 | S. cerevisiae deletion strains, locus YLR330W, strain CHS5, active compounds read low 0.99 | S. cerevisiae deletion strains, locus YLR342W, strain FKS1 (second series), active compounds read low 1.05 | S. cerevisiae deletion strains, locus YLR342W, strain FKS1, active compounds read low 0.98 | S. cerevisiae deletion strains, locus YLR357W, strain rsc2, active compounds read low 0.985 | S. cerevisiae deletion strains, locus YLR370C, strain arc18, active compounds read low 0.991 | S. cerevisiae deletion strains, locus YLR371W, strain rom2, active compounds read low 1 | S. cerevisiae deletion strains, locus YLR384C, strain iki3, active compounds read low 0.982 | S. cerevisiae deletion strains, locus YLR418C, strain cdc73, active compounds read low 0.972 | S. cerevisiae deletion strains, locus YML016C, strain PPZ1, active compounds read low 0.992 | S. cerevisiae deletion strains, locus YML032C, strain rad52, active compounds read low 0.967 | S. cerevisiae deletion strains, locus YML120C, strain ndi1, active compounds read low 1 | S. cerevisiae deletion strains, locus YML124C, strain tub3, active compounds read low 0.983 | S. cerevisiae deletion strains, locus YMR058W, strain fet3, active compounds read low 0.976 | S. cerevisiae deletion strains, locus YMR078C, strain ctf18, active compounds read low 0.985 | S. cerevisiae deletion strains, locus YMR125W, strain sto1, active compounds read low 0.962 | S. cerevisiae deletion strains, locus YMR129W, active compounds read low 0.961 | S. cerevisiae deletion strains, locus YMR205C, strain PFK2, active compounds read low 0.928 | S. cerevisiae deletion strains, locus YMR223W, strain ubp8, active compounds read low 1.04 | S. cerevisiae deletion strains, locus YMR231W, strain pep5, active compounds read low 0.995 | S. cerevisiae deletion strains, locus YMR263W, strain SAP30, active compounds read low 0.976 | S. cerevisiae deletion strains, locus YMR307W, strain GAS1, active compounds read low 1 | S. cerevisiae deletion strains, locus YNL067W, strain RPL9B, active compounds read low 0.959 | S. cerevisiae deletion strains, locus YNL071W, strain lat1, active compounds read low 0.985 | S. cerevisiae deletion strains, locus YNL128W, strain TEP1, active compounds read low 0.971 | S. cerevisiae deletion strains, locus YNL153C, strain GIM3, active compounds read low 0.986 | S. cerevisiae deletion strains, locus YNL183C, strain NPR1, active compounds read low 0.948 | S. cerevisiae deletion strains, locus YNL209W, strain ssb2, active compounds read low 0.989 | S. cerevisiae deletion strains, locus YNL233W, strain BNI4, active compounds read low 0.997 | S. cerevisiae deletion strains, locus YNL248C, strain rpa49, active compounds read low 1.01 | S. cerevisiae deletion strains, locus YNL250W, strain rad50, active compounds read low 0.987 | S. cerevisiae deletion strains, locus YNL271C, strain bni1, active compounds read low 0.976 | S. cerevisiae deletion strains, locus YNL298W, strain CLA4, active compounds read low 0.979 | S. cerevisiae deletion strains, locus YNL307C, strain MCK1, active compounds read low 0.995 | S. cerevisiae deletion strains, locus YNL322C, strain KRE1 (second series), active compounds read low 0.996 | S. cerevisiae deletion strains, locus YNL322C, strain KRE1, active compounds read low 0.956 | S. cerevisiae deletion strains, locus YNR049C, strain mso1, active compounds read low 0.971 | S. cerevisiae deletion strains, locus YNR052C, strain pop2, active compounds read low 0.989 | S. cerevisiae deletion strains, locus YOL006C, strain TOP1, active compounds read low 0.991 | S. cerevisiae deletion strains, locus YOL012C, strain htz1 0.765 | S. cerevisiae deletion strains, locus YOL147C, strain pex11, active compounds read low 0.992 | S. cerevisiae deletion strains, locus YOR001W, strain rrp6, active compounds read low 1 | S. cerevisiae deletion strains, locus YOR061W, strain CKA2, active compounds read low 0.993 | S. cerevisiae deletion strains, locus YOR069W, strain VPS5, active compounds read low 0.989 | S. cerevisiae deletion strains, locus YOR070C, strain gyp1, active compounds read low 0.991 | S. cerevisiae deletion strains, locus YOR080W, strain dia2, active compounds read low 0.98 | S. cerevisiae deletion strains, locus YOR083W, strain WHI5, active compounds read low 1.04 | S. cerevisiae deletion strains, locus YOR106W, strain vam3, active compounds read low 1 | S. cerevisiae deletion strains, locus YOR136W, strain idh2, active compounds read low 0.996 | S. cerevisiae deletion strains, locus YOR144C, strain elg1, active compounds read low 0.991 | S. cerevisiae deletion strains, locus YOR184W, strain ser1, active compounds read low 0.935 | S. cerevisiae deletion strains, locus YOR231W, strain MKK1, active compounds read low 1.01 | S. cerevisiae deletion strains, locus YOR265W, strain rbl2, active compounds read low 0.986 | S. cerevisiae deletion strains, locus YOR270C, strain vph1, active compounds read low 0.928 | S. cerevisiae deletion strains, locus YOR290C, strain snf2, active compounds read low 0.92 | S. cerevisiae deletion strains, locus YOR316C, strain cot1, active compounds read low 0.969 | S. cerevisiae deletion strains, locus YPL051W, strain arl3, active compounds read low 1 | S. cerevisiae deletion strains, locus YPL055C, strain LGE1, active compounds read low 0.864 | S. cerevisiae deletion strains, locus YPL078C, strain atp4, active compounds read low 1 | S. cerevisiae deletion strains, locus YPL106C, strain sse1, active compounds read low 0.962 | S. cerevisiae deletion strains, locus YPL240C, strain hsp82, active compounds read low 0.982 | S. cerevisiae deletion strains, locus YPL241C, strain CIN2, active compounds read low 0.997 | S. cerevisiae deletion strains, locus YPL256C, strain CLN2, active compounds read low 1.01 | S. cerevisiae deletion strains, locus YPR119W, strain clb2, active compounds read low 0.977 | S. cerevisiae deletion strains, locus YPR141C, strain kar3, active compounds read low 0.979 | S. cerevisiae deletion strains, locus YPR163C, strain tif3, active compounds read low 0.992 | S. cerevisiae deletion strains, locus YPR167C, strain met16, active compounds read low 0.977 | S. cerevisiae deletion strains, strain wtn01, active compounds read low 0.977 | S. cerevisiae strains, strain wild type, active compounds read low 0.984
